{
  "source": "PubChem BioAssay AID2730",
  "about": "(National Center for Advancing Translational Sciences (NCATS), 2010)",
  "note": "The other results are listed elsewhere or left out. Inconclusive results are not listed. Calls of active or inactive are those of the source. The call rests on the fitted dose curve; in most records, active means well fitted inhibition curve with a large enough effect; inconclusive means small, poorly fitted or top-dose-only effect; inactive means no such curve, though single readings can be large or run the other way.",
  "data": [
    {"test": "High Content Assay for Compounds that inhibit the Assembly of the Perinucleolar Compartment: Confirmation of PNC Inhibition", "settings": "PC3M PTB-GFP, PNC prevalence imaging, 16 h; series mostly up to 46.1 µM; activity, negative = PNC inhibition: at the top concentration", "text": "High Content Assay for Compounds that inhibit the Assembly of the Perinucleolar Compartment NIH Chemical Genomics Center [NCGC] NIH Molecular Libraries Probe Centers Network [MLPCN] MLPCN Grant: MH082371-01A2 Assay Submitter (PI): Sui Huang, Northwestern University, Feinberg School of Medicine, Cell and Molecular Biology, Chicago, Illinois. The perinucleolar compartment (PNC) is a non-membrane-bound nuclear subdomain that is associated with but structurally distinct from the nucleolus. The PNC is a heritable trait, in which the number of PNCs per cell in daughter cells often mimics that of their mother cells. The PNC is heterogeneous in shape, is stable through interphase, disassembles during mitosis, and reassembles in early G1. The PNC is concentrated with newly synthesized RNA polymerase III (pol III) RNAs (MRP RNA, RNAse P H1 RNA, hY RNAs[hY1, 2, 5], Alu RNA, and SRP [7SL] RNA) and RNA binding proteins (nucleolin, PTB, CUG-BP, KSRP, Raver1, Raver2, and Rod). […] Extensive in vitro studies have shown that the PNC is unique to tumor cells and preferentially forms in tumor cells derived from solid tissues. Examination of cancer cell lines from various origins and malignant capacities has shown that PNC prevalence correlates with the malignancy of tumors and has the potential to be developed as a pan-cancer prognostic marker. […] Although the PNC is associated with a DNA locus and a handful of components have been identified, much remains to be investigated regarding the structure and function of the PNC and its mechanistic link to cancer. We have previously shown that PNC prevalence reduction is a valid strategy to identify compounds that can be used to study the structure and function of the PNC. It is necessary, however, to create a screening platform that is able to test a large number of compounds in an automated fashion. Here we report the development and robustness of an automated whole-cell phenotypic image-based screening assay that is capable of identifying such compounds. Compounds active in the primary screen were then re-screened in concentration-response to confirm activity.\nPNC High Content Imaging Assay Procedure: 1. Cells at a density of 75-90% confluency in T175 flasks were harvested using 7 ml TrypLE Express cell dissociation reagent. After dissociation (5 minutes room temperature incubation) 10 ml of complete media was added to the TrypLE/cell suspension. The liquid was transferred to a 50 ml Conical tube and cells were pelleted at 1000 RPM for 5 min. Supernatant was removed and cells were resuspended to a final density of 150-200 cells/ul in complete media. 2. Cells were plated in 5 ul volume (750-1000 cells/well) into 1536 well Black uclear Aurora Low Base plates and allowed to recover and adhere at 37 C in a humidified 5% CO2 incubator for 4 hours. 3. After 4 hour incubation, compound libraries (23 nl of […] in columns 5-48) were transferred to the plates in duplicate using a 1536 well pintool. Camptothecin positive control (59 uM final) was added to column 2 and 1:3 dilutions of camptothecin was added to column 3. DMSO negative controls were present in columns 1 and 4. 4. After a 16 hour incubation in the 37 C incubator, cells were fixed by the addition of 4 ul of 6% EM grade paraformaldehyde (containing 0.1% triton X 100) directly to the cells. The plates were incubated at room temperature for 20 minutes. […]", "values": [
      {"smiles": "CCOC(=O)c1c(-c2cccc(C)c2)csc1NC(=O)c1c(-c2ccccc2)noc1C", "Potency": "2.51 µM (active)"},
      {"smiles": "N=c1c2c(-c3ccccc3)c(-c3ccccc3)n(Cc3ccccc3)c2ncn1CCCO", "Potency": "4.47 µM (active)"},
      {"smiles": "COC(=O)c1ccc(CSc2ccccc2C)o1", "activity, negative = PNC inhibition": "9.2% (inactive)"},
      {"smiles": "COC(=O)C1=C(C)N(c2ccc(Br)cc2)C(=O)/C1=C\\c1ccco1", "activity, negative = PNC inhibition": "-26.2% (inactive)"},
      {"smiles": "Cn1c2ccccc2c(=O)c2c(=O)n(Cc3ccco3)c(COc3ccccc3)nc21", "Potency": "11.2 µM (active)"}
    ]}
  ]
}
